# Only some compounds are listed: those with a hit (about 7.4% of all), similar ones and a draw of the others.
# NPC1 promoter act: qHTS Assay for NPC1 Promoter Activators; Huh7 NPC1 promoter luciferase reporter, 24 h; Potency, µM (titrated, usually from 9.22 µM), inactives show top-dose activation, actives largely listed as activators; 320,000 tested, 2.4% active; note: % of control where 0% means no effect; nearly all actives have a fitted effect of over 60% in size
#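 NPC1 promoter–luciferase Huh7 cells; 24 h compound; luminescence.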
# Rab9 promoter act: qHTS Assay for Rab9 Promoter Activators; Huh7 Rab9 promoter-luciferase reporter, luminescence, 24 h; Potency, µM (top dose mostly 9.22 µM), without a hit: at the top dose activation, negative = inhibition, hits mostly activators; 320,000 tested, 2.8% active; AID 485297, 2010; note: % of control where 0% means no effect; nearly all actives have a fitted effect of over 60% in size
#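 Huh7 cells stably carrying a Rab9 promoter-luciferase reporter, 1500 cells per well in OP-MEM I with 10% FBS, treated with compound 24 hours at 37C. Luciferase activity read by luminescence after 10 minutes with Amplite reagent.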
# SMN2 splice enh: qHTS Assay for Enhancers of SMN2 Splice Variant Expression | 210,000 tested, 2.8% active | Potency, µM (top dose mostly 46.1 µM), inactives show at the top dose activity change, positive = activation, hits mostly activators | HEK293 SMN2-luciferase splicing reporter, luminescence, 30-36 h; note: % of control where 0% means no effect; nearly all actives have a fitted effect of over 55% in size
#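 qHTS luciferase splicing reporter: luminescence rises when SMN2 exon 7 is included in transfected HEK293 cells. Compound exposure lasted 30-36 h at 37C, with 4.5 mM final sodium butyrate as control, followed by a ONE-Glo read.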
# ELG1 genotoxic: qHTS screen for small molecules that induce genotoxicity in human embryonic kidney (HEK293T) cells expressing luciferase-tagged ELG1; 330,000 tested, 1.3% active; HEK293T ELG1-luciferase reporter, luminescence, 16 h; Potency, µM (series often up to 46 µM), for inactives: top-dose activity change, positive = activation, usual class: activators; note: % of control where 0% means no effect; nearly all actives have a fitted effect of over 60% in size
#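 Screening used a luciferase reporter fused to human ELG1 in HEK293T cells. Luminescence was read on a CCD plate imager after 16 hr exposure and 30 min ONE-Glo incubation.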
# FLuc counter: qHTS profiling assay for firefly luciferase inhibitor/activator using purifed enzyme and Km concentrations of substrates (counterscreen for miR-21 project); Potency, µM (doses to about 57.5 µM), for inactives: at the highest dose activity change, negative = inhibition, hits mostly inhibitors; purified FLuc, Km substrates, luminescence inhibition; 360,000 tested, 6.9% active; Luciferin 4-monooxygenase (Photinus pyralis), P08659;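 note: plate controls were vehicle for no effect and reference inhibitor for full effect; nearly all actives have a fitted effect of over 55% in size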
# Target sequence (P08659 whole entry, looked up): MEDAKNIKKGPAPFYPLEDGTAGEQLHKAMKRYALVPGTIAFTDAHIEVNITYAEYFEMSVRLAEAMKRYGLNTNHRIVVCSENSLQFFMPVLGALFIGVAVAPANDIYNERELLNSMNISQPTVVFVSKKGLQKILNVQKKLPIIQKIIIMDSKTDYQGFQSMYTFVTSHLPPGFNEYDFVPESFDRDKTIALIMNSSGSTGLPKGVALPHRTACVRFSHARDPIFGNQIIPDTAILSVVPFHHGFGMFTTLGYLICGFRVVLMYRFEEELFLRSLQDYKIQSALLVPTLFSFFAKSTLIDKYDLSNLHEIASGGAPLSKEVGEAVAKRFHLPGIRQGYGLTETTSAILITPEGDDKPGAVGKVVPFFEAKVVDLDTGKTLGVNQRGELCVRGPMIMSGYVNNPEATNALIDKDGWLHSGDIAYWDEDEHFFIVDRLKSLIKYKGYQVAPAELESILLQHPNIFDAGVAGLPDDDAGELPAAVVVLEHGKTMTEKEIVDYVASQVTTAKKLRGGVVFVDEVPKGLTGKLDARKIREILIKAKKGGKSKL
#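 Purified P. pyralis luciferase, 10 nM final, with Km-level 10 uM D-luciferin and 10 uM ATP in 50 mM Tris acetate pH 7.5, 10 mM Mg acetate, 0.01% Tween-20, 0.05% BSA; 6-point qHTS titration about 60 µM downward; luminescence read.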
# * = called active by the depositor; ? = inconclusive; · = no result given; [ ] = another dose, or the depositor's remark. Calls come from the whole dose curve; as a rule, active = well fitted curve in the direction sought with a large enough effect; inconclusive = small, poorly fitted or top-dose-only effect, or another doubt; inactive = no such curve, though single readings can be large; an effect the other way counts as inactive or inconclusive. Potency is the fitted concentration of half-maximal effect.
SMILES,NPC1 promoter act,Rab9 promoter act,SMN2 splice enh,ELG1 genotoxic,FLuc counter
c1ccc(-c2cnc(-c3ccc(-c4ncc(-c5ccccc5)o4)cc3)o2)cc1,·,·,21%[9.22 µM],·,·
CCN(CC)S(=O)(=O)c1ccc(C)c(C(=O)Oc2cccc(-c3cnc4ccccc4n3)c2)c1,?,?,18µM*,15%,0%
O=c1oc2c(CN3CCOCC3)c(O)ccc2c2ccccc12,4µM*,29%,3%,13%,?
CSCCNC(=O)c1ccc(C(C)(C)C)cc1,4µM*,4µM*,?,?,3µM*
CCCC(=O)Nc1ccc(-c2nc3cc(C)c(C)cc3o2)c(O)c1,?,2µM*,35µM*,?,1%
O=C(Nc1ccc(Cl)cc1)Nc1ccc2c(c1)N1CCN=C1S2,10%,11%,-25%,-6%,8.5µM*
COc1ccc2nc(C)cc(N/N=C/c3ccc(F)cc3)c2c1,-39%,-12%,·,-17%,17µM*
O=C(Nc1cccc(Cl)c1)Nc1ccccc1C(=O)NCc1ccco1,3%,7%,9%,1%,19µM*
Cn1cnnc1SCC(=O)Nc1ccc2nc(SCc3cccc4ccccc34)sc2c1,1%,0%,-21%,-9%,-4%
CCOc1ccc(-c2cc(NC(=O)Nc3ccccc3C(F)(F)F)c(C(=O)OC)s2)cc1,·,·,10%,·,4%
C/C(N)=C(/C#N)C(=O)CSc1nnc(Nc2ccccc2)s1,?,2µM*,11µM*,?,21µM*
O=C(COc1ccccc1C(=O)Nc1ccccc1)c1ccc(F)cc1,-5%,-2%,-9%,2%,3%
CCOc1ccccc1OCCCOc1ccc([N+](=O)[O-])cc1Cl,-4%,0%,-23%,0%,9.5µM*
CCCCc1nnc(NC(=O)CSc2nc(O)c(Cc3ccccc3)c(=O)[nH]2)s1,-2%,-7%,-50%,1%,?
Cc1ccc(C(=O)NCC(=O)N/N=C/c2sccc2C)cc1[N+](=O)[O-],-4%,-13%,-9%,0%,4%
COc1cccc(N2CCN(CC(=O)Nc3ccccc3C(=O)NCCc3ccccc3)CC2)c1,3.2µM*,3.5µM*,·,0%,·
COCCCN(C(C)=O)c1nc(-c2ccccc2)cs1,29%,?,·,13µM*,?
FC(F)C(F)(F)C1=CC(c2cccs2)=NCCN1,-2%,0%,0.71µM*,-2%,7%
COc1cccc(NC(=O)CSC(N)=O)c1,0%,-2%,-23%,-12%,0%
Cc1nc(S(=O)(=O)Nc2ccccc2C(=O)NCC2CC2)cn1C,-1%,-1%,·,0%,-2%
Oc1ccc(Cl)cc1/C=C/c1ccc2cccc(O)c2n1,-21%,-15%,8%,?,21µM*
COc1cccc(C2=NOC(C(=O)NC(C)C)C2)c1 (stereo not given),1%,-4%,1%,1%,-2%
COc1cc(C(=O)N/N=C/c2ccc3c(c2)c2ccccc2n3C)ccc1O,-15%,0%,·,-9%,11µM*
O=C(c1csnn1)N1CCC[C@@]2(CCN(Cc3ccccc3)C2)C1,·,·,2%,·,·
CC(c1ccncn1)N(C)C(=O)c1ccc2oc(Cc3ccccc3)nc2c1 (stereo not given),14%,12%,·,?,-17%
SMILES,NPC1 promoter act,Rab9 promoter act,SMN2 splice enh,ELG1 genotoxic,FLuc counter
O=C(CNC(=O)c1ccc(Cl)cc1Cl)OCCOc1ccccc1,15%,13%,·,7%,17µM*
CC1(C)CC(=O)c2sc(NC(=O)C3COc4ccccc4O3)nc2C1 (stereo not given),25%,?,13µM*,21µM*,?
CCOC(=O)C1(CCc2ccccc2)CCN(C(=O)CCn2cncn2)CC1,14%,?,·,?,?
O=C(O)c1cnn(-c2nc(-c3ccc(Cl)c(Cl)c3)cs2)c1C(F)(F)F,21%,15%,·,?,?
O=C(CSc1nc2ccccc2[nH]1)Nc1ccc2c(c1)OCCO2,18%,?,-6%,4%,8.5µM*
CC(C)C[C@H](NC(=O)[C@H](Cc1ccccc1)n1c(=O)[nH]c2ccccc2c1=O)C(=O)N1CCC[C@@H]1C(=O)O,2%,-3%,·,5%,1%
O=C(Nc1ccc(N2CCCC2)cc1)c1cc2ccccc2o1,3.5µM*,2µM*,·,?,3µM*
COc1ccc(/C=C/C(=O)NC(=S)NNC(=O)c2cccnc2)cc1,-1%,-1%,4%,0%,24µM*
CCCCCc1nnc(NC(=O)c2cccc(S(=O)(=O)N3CCOCC3)c2)s1,-2%,-5%,·,-5%,·
CC(NC(=O)c1ccc(N(C)C)cc1)C1CC2CCC1C2 (stereo not given),2%,-1%,10%,2%,-4%
CCCC(=O)c1ccc(-c2ccccc2)cc1,6%,0%,?,?,17µM*
CS(=O)(=O)C1=NSC2=NC(=O)/C(=C\c3cccn3-c3ccccc3Cl)C(=N)N21,0%,16%,-2%,2%,27µM*
Cc1ccc(N=Nc2ccc(N)cc2C)c(S(N)(=O)=O)c1,?,2.8µM*,3%[9.22 µM],?,11µM*
CCC1=[N+](CC(=O)c2ccc(C)cc2)CCn2c(C)ccc21,2.2µM*,0.89µM*,?,12%,-1%
Cc1ccc(-n2ncc3c(NCCCc4ccccc4)ncnc32)cc1C,·,·,·,·,-10%
CCc1sc(C(=O)Nc2cccnc2)cc1Br,?,?,·,?,11µM*
CN1CCCN(S(=O)(=O)c2cccc(C(F)(F)F)c2)c2nc3ccccc3nc21,0%,-9%,·,-8%,·
CCCCN1CC(O)=C(c2nc(-c3ccc(Br)cc3)cs2)C1=N,21%,-4%,·,?,-1%
O=c1/c(=C\c2cccn2-c2ccccc2)sc2nc3ccccc3n12,?,2.5µM*,·,4.6µM*,?
Cc1noc(NS(=O)(=O)c2ccc(N/C=C\C(=O)c3cccc4ccccc34)cc2)c1C,2%,11%,-15%,10%,13µM*
Cc1cc(N/N=C/c2ccccc2O)c2ccccc2n1,4%,-4%,·,11%,15µM*
COc1ccc(C(=O)NN/C(C)=C/C(=O)c2ccccc2)cc1,0%,1%,·,0%,-4%
S=c1[nH]c(-c2ccccc2)cn1/N=C/c1ccccc1Br,29%,25%,5%,-4%,13µM*
